Reference: PubChem BioAssay (NCI)
Compounds without any hit were thinned out: in the full panel of roughly 79,000, 15% have a hit. Active and inactive are the calls of the source. Rule as the data show it: active = growth inhibition above about 70%; inactive = the rest.

Key:
[1] = NCI Yeast Anticancer Drug Screen. Data for the rad52 strain (AID 147);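 also: 0% = growth of vehicle-treated control cultures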; conditions: S. cerevisiae rad52 mutant growth inhibition, active compounds read high
Outline: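 Inhibition of yeast growth, referenced to vehicle controls, was the measured output for a strain with defective DNA damage repair.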

[2] = NCI Yeast Anticancer Drug Screen. Data for the wt1 strain (AID 149);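 also: 0% = growth of vehicle-treated wt1 cultures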; conditions: S. cerevisiae wt1 strain (SPY 50644) growth inhibition, active compounds read high
Outline: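 Readout: yeast growth inhibition, normalised to vehicle controls, in the wt1 strain exposed to test compounds.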

[3] = NCI Yeast Anticancer Drug Screen. Data for the rad50EPP+ strain (AID 151);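 also: 0% = growth of vehicle-treated control cultures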; conditions: S. cerevisiae rad50 mutant strain, active compounds read high
Outline: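 Genetically defined yeast (rad50EPP+, DNA damage repair alteration) is grown with compound, and inhibition of growth is expressed relative to vehicle-treated controls.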

[4] = NCI Yeast Anticancer Drug Screen. Data for the rad50 strain (AID 155);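 also: 0% = growth of vehicle-only cultures of the same strain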; conditions: S. cerevisiae rad50 strain growth inhibition, active compounds read high
Outline: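 Compounds were tested on a yeast strain with an engineered DNA damage repair alteration; the reported value is growth inhibition normalised to vehicle treatment.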

[5] = NCI Yeast Anticancer Drug Screen. Data for the mec2-1 strain (AID 157); conditions: S. cerevisiae mec2-1 strain, active compounds read high
Outline: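 Each compound was tested on mec2-1 yeast, a strain altered in DNA damage repair or cell cycle control. Growth inhibition is reported relative to vehicle.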

[6] = NCI Yeast Anticancer Drug Screen. Data for the rad14 strain (AID 159);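 also: 0% = growth of vehicle-treated control cultures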; conditions: S. cerevisiae rad14 strain growth inhibition, active compounds read high
Outline: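 Compound-treated yeast with a defined DNA-repair lesion; growth inhibition normalised to vehicle-treated cultures.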

[7] = NCI Yeast Anticancer Drug Screen. Data for the sgs1 mgt1 strain (AID 161);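 also: 0% = growth of cultures given vehicle only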; conditions: S. cerevisiae sgs1 mgt1 strain, active compounds read high
Outline: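 Genetically altered yeast, compound exposure, growth inhibition relative to vehicle.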

[8] = NCI Yeast Anticancer Drug Screen. Data for the CLN2oe strain (AID 163);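 also: 0% = growth of vehicle-only control cultures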; conditions: S. cerevisiae CLN2oe strain, active compounds read high
Outline: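 First, the altered yeast strain was treated with each compound; second, its growth was measured; finally, inhibition was derived by comparison with vehicle controls.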

[9] = NCI Yeast Anticancer Drug Screen. Data for the cln2 rad14 strain (AID 165);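 also: 0% = growth equal to vehicle treated cultures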; conditions: S. cerevisiae cln2 rad14 strain, active compounds read high
Outline: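 Test compounds were added to cln2 rad14 yeast cultures; inhibition of growth was then determined by comparison with vehicle treatment.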

[10] = NCI Yeast Anticancer Drug Screen. Data for the wt2 strain (AID 169);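 also: 0% = growth of vehicle-treated yeast cultures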; conditions: S. cerevisiae wt2 strain growth inhibition, active compounds read high
Outline: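 The panel's yeast strains carry defined changes in DNA repair or cell cycle genes. Each strain is grown with compound, and growth loss is scored relative to vehicle.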

[11] = NCI Yeast Anticancer Drug Screen. Data for the mlh1 strain (AID 171);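 also: 0% = growth of vehicle-treated control cultures of the same strain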; conditions: S. cerevisiae mlh1 strain growth inhibition, active compounds read high
Outline: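 Inhibition values reflect reduced yeast growth in the presence of compound, referenced to vehicle controls, using a strain chosen for its alteration in DNA repair or cell cycle control.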

[12] = NCI Yeast Anticancer Drug Screen. Data for the mlh1 rad18 strain (AID 175); conditions: S. cerevisiae mlh1 rad18 strain growth inhibition, active compounds read high
Outline: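 Inhibition values reflect reduced growth of mutant yeast versus vehicle-treated controls following compound exposure; the mutations affect DNA damage repair.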

[13] = NCI Yeast Anticancer Drug Screen. Data for the rad18 strain (AID 177); conditions: S. cerevisiae rad18 mutant growth inhibition, active compounds read high
Outline: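 Steps: expose repair-mutant yeast to compound; measure growth; express as inhibition relative to vehicle control.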

[14] = NCI Yeast Anticancer Drug Screen. Data for the bub3 strain (AID 167); conditions: S. cerevisiae bub3 mutant strain, active compounds read high
Outline: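 Growth of a checkpoint-deficient yeast mutant is measured after compound exposure. Values represent inhibition relative to vehicle.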

[15] = NCI Yeast Anticancer Drug Screen. Data for the sgs1 strain (AID 173);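 also: 0% = growth of vehicle-only control cultures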; conditions: S. cerevisiae sgs1 mutant, active compounds read high
Outline: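 Vehicle-treated cultures served as reference for growth inhibition of a yeast strain altered in DNA damage repair or cell cycle control after compound exposure.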

[16] = NCI Yeast Anticancer Drug Screen. Data for the mgt1 strain (AID 153); conditions: S. cerevisiae mgt1 mutant growth inhibition, active compounds read high
Outline: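 In the mgt1 strain, test compounds were added and growth inhibition was determined relative to vehicle-treated controls.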

[17] = at 5.0 µM (retest, dose inferred, filed as 0.5)
[18] = at 50.0 µM (retest, dose inferred, filed as 5.0)

Measured: growth inhibition

N#CC(=S)Nc1cccc(Cl)c1
inactive: [1]; at 1.2 µM 3% | [1]; at 3.7 µM 1% | [1]; at 11.0 µM 10% | [1]; at 33.0 µM 26% | [1]; at 100.0 µM 50% | [2]; at 1.2 µM 7% | [2]; at 3.7 µM 10% | [2]; at 11.0 µM 23% | [2]; at 33.0 µM 31% | [2]; at 100.0 µM 41% | [3]; at 1.2 µM -12% | [3]; at 3.7 µM 2% | [3]; at 11.0 µM 10% | [3]; at 33.0 µM 25% | [3]; at 100.0 µM 46% | [4]; at 1.2 µM 5% | [4]; at 3.7 µM 8% | [4]; [17] 39% | [4]; at 11.0 µM 3% | [4]; at 33.0 µM 18% | [4]; at 50.0 µM 46.9% | [4]; at 100.0 µM 51% | [5]; at 1.2 µM 28% | [5]; at 3.7 µM 19% | [5]; [17] 19% | [5]; at 11.0 µM 33% | [5]; at 33.0 µM 28% | [5]; [18] 64% | [5]; at 50.0 µM 57% | [6]; at 1.2 µM 2% | [6]; at 3.7 µM -6% | [6]; at 11.0 µM 9% | [6]; at 33.0 µM 35% | [7]; [17] 28% | [7]; [18] 68% | [7]; at 50.0 µM 66.7% | [8]; at 1.2 µM 8% | [8]; at 3.7 µM 28% | [8]; at 11.0 µM 17% | [8]; at 33.0 µM 43% | [8]; at 100.0 µM 54% | [9]; [17] 8% | [9]; [18] 27% | [9]; at 50.0 µM 17.6% | [10]; at 1.2 µM 2% | [10]; at 3.7 µM 5% | [10]; at 11.0 µM -22% | [10]; at 33.0 µM 31% | [11]; at 1.2 µM 2% | [11]; at 3.7 µM 7% | [11]; at 11.0 µM 26% | [11]; at 33.0 µM 43% | [12]; [17] 64% | [13]; at 1.2 µM 1% | [13]; at 3.7 µM 12% | [13]; at 11.0 µM 23% | [13]; at 33.0 µM 37% | [13]; at 100.0 µM 58%
active: [4]; [18] 82% | [5]; at 100.0 µM 80% | [6]; at 100.0 µM 79% | [10]; at 100.0 µM 94% | [11]; at 100.0 µM 78% | [12]; [18] 86% | [12]; at 50.0 µM 88.4%

Oc1ccc(Br)cc1C=NC1CCCCC1
active: [1]; at 33.0 µM 95% | [1]; at 100.0 µM 98% | [2]; at 33.0 µM 91% | [2]; at 100.0 µM 99% | [3]; at 33.0 µM 74% | [3]; at 100.0 µM 93% | [4]; at 33.0 µM 97% | [4]; at 50.0 µM 78.9% | [4]; at 100.0 µM 97% | [5]; at 33.0 µM 94% | [5]; at 50.0 µM 88.5% | [5]; at 100.0 µM 99% | [7]; [18] 99% | [7]; at 50.0 µM 85.3% | [8]; at 100.0 µM 98% | [9]; [18] 99% | [14]; [18] 99% | [14]; at 50.0 µM 87% | [14]; at 100.0 µM 97% | [10]; at 33.0 µM 74% | [10]; at 100.0 µM 99% | [11]; at 33.0 µM 96% | [11]; at 100.0 µM 99% | [15]; at 33.0 µM 92% | [15]; at 100.0 µM 98% | [13]; at 33.0 µM 92% | [13]; at 100.0 µM 97%
inactive: [1]; at 1.2 µM 0% | [1]; at 3.7 µM 15% | [1]; at 11.0 µM 35% | [2]; at 1.2 µM -24% | [2]; at 3.7 µM -18% | [2]; at 11.0 µM 6% | [3]; at 1.2 µM 3% | [3]; at 3.7 µM 12% | [3]; at 11.0 µM 35% | [4]; at 1.2 µM -14% | [4]; at 3.7 µM -18% | [4]; [17] 44% | [4]; at 11.0 µM 49% | [4]; [18] 45% | [5]; at 1.2 µM -24% | [5]; at 3.7 µM -21% | [5]; [17] 47% | [5]; at 11.0 µM 11% | [5]; [18] 60% | [7]; [17] -2% | [8]; at 1.2 µM -3% | [8]; at 3.7 µM 1% | [8]; at 11.0 µM 12% | [8]; at 33.0 µM 39% | [9]; [17] 53% | [9]; at 50.0 µM 57% | [14]; at 1.2 µM -4% | [14]; at 3.7 µM 2% | [14]; [17] 46% | [14]; at 11.0 µM 5% | [14]; at 33.0 µM 59% | [10]; at 1.2 µM -2% | [10]; at 3.7 µM 0% | [10]; at 11.0 µM 15% | [11]; at 1.2 µM -6% | [11]; at 3.7 µM 17% | [11]; at 11.0 µM 59% | [15]; at 1.2 µM 7% | [15]; at 3.7 µM 6% | [15]; at 11.0 µM 39% | [13]; at 1.2 µM 5% | [13]; at 3.7 µM 11% | [13]; at 11.0 µM 29%

Nc1nc(N)c2cc(Sc3ccc4ccccc4c3)ccc2n1
active: [1]; at 11.0 µM 92% | [1]; at 33.0 µM 96% | [1]; at 100.0 µM 92% | [16]; at 11.0 µM 74% | [16]; at 33.0 µM 93% | [16]; at 100.0 µM 94% | [5]; [17] 79% | [5]; at 11.0 µM 94% | [5]; at 33.0 µM 95% | [5]; [18] 99% | [5]; at 50.0 µM 91.3% | [5]; at 100.0 µM 95% | [6]; at 33.0 µM 96% | [6]; at 100.0 µM 94% | [7]; [18] 97% | [7]; at 50.0 µM 89% | [8]; at 33.0 µM 85% | [8]; at 100.0 µM 89% | [9]; [18] 85% | [9]; at 50.0 µM 86.7% | [14]; at 11.0 µM 74% | [14]; at 33.0 µM 94% | [14]; [18] 97% | [14]; at 50.0 µM 85.8% | [14]; at 100.0 µM 93% | [10]; at 33.0 µM 87% | [10]; at 100.0 µM 92% | [11]; at 11.0 µM 79% | [11]; at 33.0 µM 95% | [11]; at 100.0 µM 93% | [15]; at 11.0 µM 80% | [15]; at 33.0 µM 94% | [15]; at 100.0 µM 91% | [13]; at 11.0 µM 78% | [13]; at 33.0 µM 93% | [13]; at 100.0 µM 93%
inactive: [1]; at 1.2 µM 28% | [1]; at 3.7 µM 69% | [3]; at 1.2 µM 17% | [3]; at 3.7 µM 31% | [3]; at 11.0 µM 31% | [3]; at 33.0 µM 65% | [3]; at 100.0 µM 63% | [16]; at 1.2 µM -23% | [16]; at 3.7 µM 12% | [5]; at 1.2 µM -13% | [5]; at 3.7 µM 61% | [6]; at 1.2 µM -13% | [6]; at 3.7 µM -2% | [6]; at 11.0 µM 69% | [7]; [17] 62% | [8]; at 1.2 µM 2% | [8]; at 3.7 µM 9% | [8]; at 11.0 µM 50% | [9]; [17] 10% | [14]; at 1.2 µM -21% | [14]; at 3.7 µM -4% | [14]; [17] 30% | [10]; at 1.2 µM -18% | [10]; at 3.7 µM 25% | [10]; at 11.0 µM 69% | [11]; at 1.2 µM -11% | [11]; at 3.7 µM 22% | [15]; at 1.2 µM 3% | [15]; at 3.7 µM 38% | [13]; at 1.2 µM -6% | [13]; at 3.7 µM 27%
